A selection: hits, their analogues and other compounds. The true share with any hit is near 28%.
CYP2C9 activ: CYP2C9 (human) activation; recombinant CYP2C9, luciferin-H conversion, luminescence; hits give high values; factor 1 = untreated enzyme, 0 = blocked; activation factor at 5 µM; 96,000 compounds, 1.4% hits; AID 1024;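 active means activation factor of 2 or more for CYP2C9 at a 5 µM dose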;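 further: 0 = sulfaphenazole-blocked wells and 1 = vehicle-only wells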
D1 allo mod: D1 dopamine receptor (human) allosteric modulation | P21728 | AID 641 | B-score at 10 µM | 58,000 compounds, 5.9% hits | HEK293 D1, CRE-luciferase, dopamine EC30 potentiation; actives deviate in either direction;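 active means luminescence count or its row- and column-corrected plate score outside the 99.7% band of the plate's sample wells, on either side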
CYP2C9 inh: blocks human cytochrome P450 2C9. P11712. CYP2C9 Supersomes, luciferin-H conversion, luminescence. inhibition, % at 5 µM. 96,000 compounds, 20% hits;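 active means blocking of liver enzyme CYP2C9 beyond about 50% at 5 µM, limit read from the data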
CYP2C19 act: increases human CYP2C19 enzyme activity. P33261. activation factor at 5 µM. 96,000 tested, under 10 active. AID 1025. recombinant CYP2C19, luciferin-H EGE luminescence; hits give high values; 0 = fully inhibited enzyme, 1 = untreated enzyme;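 active means activation factor of at least 2 at 5 µM in the primary screen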;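 further: 0 = wells with 2.5 mM tranylcypromine and 1 = vehicle-only wells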
DAT uptake mod: modulates human dopamine transporter uptake under cocaine | LLC-PK1 hDAT cells, [14C]-dopamine uptake with cocaine IC80; actives deviate in either direction | B-score at 10 µM | 110,000 compounds, 1.3% hits | AID 449768;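 active means Z score or B-score, a plate-position-corrected score, falls beyond the plate's 99.7% confidence bounds, in either direction; inactive means both scores lie inside the 99.7% bounds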;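 further: scored against the spread of the other compound wells on the same plate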
Target sequence (Q01959 whole entry, looked up): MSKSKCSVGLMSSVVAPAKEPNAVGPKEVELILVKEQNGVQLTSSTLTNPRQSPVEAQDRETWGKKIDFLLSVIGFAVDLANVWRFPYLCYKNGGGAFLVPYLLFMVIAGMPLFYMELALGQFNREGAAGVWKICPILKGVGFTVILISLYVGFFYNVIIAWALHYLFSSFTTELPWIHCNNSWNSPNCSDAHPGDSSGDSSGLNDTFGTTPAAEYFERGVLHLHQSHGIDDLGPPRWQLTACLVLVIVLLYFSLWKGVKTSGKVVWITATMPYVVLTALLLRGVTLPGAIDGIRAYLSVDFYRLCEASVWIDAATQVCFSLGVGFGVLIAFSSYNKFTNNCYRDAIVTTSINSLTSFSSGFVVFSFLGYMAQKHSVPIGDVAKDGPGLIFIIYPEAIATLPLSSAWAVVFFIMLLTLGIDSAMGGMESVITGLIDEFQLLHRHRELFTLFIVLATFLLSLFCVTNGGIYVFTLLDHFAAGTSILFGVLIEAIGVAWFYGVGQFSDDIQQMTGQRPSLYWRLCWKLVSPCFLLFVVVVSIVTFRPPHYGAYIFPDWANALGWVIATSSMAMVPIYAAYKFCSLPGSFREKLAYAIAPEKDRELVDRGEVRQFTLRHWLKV
CYP2C19 inhib: blocks human cytochrome P450 2C19; P33261; CYP2C19 Supersomes, luciferin-H EGE luminescence, 30 min; inhibition, % at 5 µM; 96,000 compounds, 21% hits; AID 778;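 active means CYP2C19 inhibition above a set limit at 5 µM in the primary screen, cut at about 50% in these data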;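 further: plate controls were negative control wells for no effect and 2.5 mM tranylcypromine positive control for full effect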
* hit, by the source's call; . = no result given.

SMILES | CYP2C9 activ | D1 allo mod | CYP2C9 inh | CYP2C19 act | DAT uptake mod | CYP2C19 inhib
COc1ccc([C@@H]2C[C@@H](c3ccccc3)Oc3cc(OC)cc(OC)c32)cc1 | . | . | . | . | 0.5 | .
Cn1c(N)c(S(=O)(=O)NCc2ccccc2)c(=O)n(C)c1=O | . | . | . | . | 0.74 | .
Cc1ccc(SCCCn2cncn2)cc1 | 0.7 | . | 31 | 0.2 | -0.24 | 84*
Cc1ccc(CNC(=O)[C@@H]2CCC(=O)N2Cc2ccco2)cc1 | 1 | . | 4 | 0.7 | -0.25 | 32
Cc1ccc(Cl)cc1N1CCN(C(=O)COc2ccc(S(=O)(=O)NC(C)C)cc2)CC1 | 0.5 | -3.5 | 49 | 0.6 | -0.014 | 37
O=C(Nc1ccncc1)C1CC1c1ccccc1 (stereo not drawn) | 0.2 | . | 84* | 0 | 0.79 | 97*
O=C1NCC(c2ccccc2)C1C(=O)N/N=C\c1ccc(-c2cccc(Cl)c2Cl)o1 (stereo not drawn) | 0.4 | . | 59* | 0.9 | 0.46 | 11
O=C(COc1ccc(Br)cc1CO)Nc1ccccc1F | 0.3 | 0.72 | 67* | 0 | 0.39 | 95*
CCOC(=O)c1cnc(Nc2ccc(OCC)cc2)nc1C | 1 | 0.51 | 3 | 0.7 | 0.67 | 28
O=C(c1cccs1)N1CCCC(c2ccccc2)C1 (stereo not drawn) | 0.5 | 0.46 | 53* | 0.1 | -0.42 | 85*
Cc1ccc(SCC(=O)NCCN2C(=O)CSC2=O)cc1C | 1.3 | . | -28 | 0 | -0.6 | 97*
CCCn1c(NCc2cccs2)nc2ccccc21 | 1.1 | -0.47 | -6 | 0.9 | 1 | 7
COC(=O)CC1=NC(=O)CS1 | 1.1 | -0.087 | -14 | 1.2 | 0.1 | -21
O=C(Oc1ccccc1Cl)c1ccc(-n2cncn2)nc1 | 0.2 | . | 78* | 0.1 | -1.6 | 93*
CCSC1=C(C#N)C(c2ccc3c(c2)OCO3)C2=C(CCCC2=O)N1 (stereo not drawn) | 0.3 | . | 67* | 0.2 | -0.21 | 85*
Cc1ccccc1N(C(=O)Cn1nnc2ccccc21)C(C(=O)NCc1ccco1)c1ccncc1 (stereo not drawn) | 0.8 | 1.5 | 23 | 0.7 | 0.0067 | 28
CCn1c(SCc2ccc(C(=O)Nc3nccs3)cc2)nnc1-c1ccc(N)cc1 | 0.3 | . | 68* | 0.7 | 2.2 | 29
C#C[C@]1(O)CCC2C3CCC4=Cc5oncc5CC4(C)C3CCC21C (stereo partly drawn) | . | . | . | . | -0.6 | .
Cc1ccccc1P(=O)(CO)c1ccccc1C | 1 | -1.5 | -5 | 0.7 | -0.65 | 34
COCCn1c(SCC(=O)c2ccc3c(c2)OCCO3)nnc1-c1ccco1 | 0.6 | -0.47 | 42 | 0.4 | 0.7 | 65*
COc1cccc(NC(=O)c2ccc3snnc3c2)c1 | . | . | . | . | 0.077 | .
CS(=O)(=O)N(CC(=O)Nc1cccc(Cl)c1Cl)c1ccccc1 | 0.2 | . | 78* | 0.7 | 0.069 | 30
O=C(Cn1cc2c(n1)CCCC2)NCCc1ccccc1 | . | -1.2 | . | . | 1.4 | .
O=C(CN(Cc1cccs1)C(=O)CNC(=O)c1ccco1)NC1CCCCC1 | 0.5 | . | 50* | 0.9 | -0.5 | 9
Cc1cc(Nc2nc3c(c(=O)n(C)c(=O)n3C)n2C)n(-c2ccc(Cl)cc2)n1 | 0.6 | . | 43 | 1 | -1.2 | 2
SMILES | CYP2C9 activ | D1 allo mod | CYP2C9 inh | CYP2C19 act | DAT uptake mod | CYP2C19 inhib
Cc1ccc(-c2noc(CN(C(=O)c3cccc(Br)c3)C(C)C)n2)cc1 | 0.1 | -0.44 | 87* | 0.2 | 0.99 | 82*
Cc1ccnc(NC(=O)CCC(=O)N(CC(=O)NCC2CCCO2)Cc2ccc(F)cc2)c1 (stereo not drawn) | 1 | -0.23 | -3 | 1.1 | 0.029 | -6
CC(=O)c1ccc(-n2c(C)ccc2-c2ccccc2)cc1 | 0.2 | . | 80* | 0.1 | -1.4 | 91*
Cc1ccc(N2C(=O)c3n[nH]c(C)c3C2c2ccccn2)cc1 (stereo not drawn) | 0.8 | -0.17 | 18 | 0.8 | . | 17
Cc1cnc(NC(=O)c2cc3c(C)nn(-c4ccccc4)c3s2)s1 | 0.3 | . | 66* | 0.4 | -0.35 | 56*
CN(C(=O)c1cccc(C#N)c1)c1nnc(-c2cnccn2)s1 | 1 | -0.14 | -5 | 0.9 | 0.28 | 9
CS(=O)(=O)N1CCC(C(=O)c2cccc(Cl)c2)CC1 | 0.7 | -0.42 | 33 | 0.2 | -1.5 | 79*
CS(=O)(=O)Nc1ccccc1C(=O)Nc1cc(Cl)cc(Cl)c1 | 0.6 | . | 38 | 1 | 0.01 | 0

Assay outcomes: PubChem, several laboratories
